Compounds with a hit are over-represented: about 2.4% of the library has one in this group of screens.
PPC-1+TRAIL kill: kills PPC-1 cancer cells in the presence of TRAIL | PPC-1 cells + TRAIL, ATPLite viability luminescence | cell killing (% activity), % at 4 µM or 5 µM | 220,000 compounds, 0.41% hits;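 active = cell killing above 50% in the first pass at 4 µM, then a duplicate retest at 5 µM averaging 50% or more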;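 also: plate controls were cells with TRAIL plus DMSO for no effect and medium-only wells lacking cells for full effect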
HSF1 inhib: HSF1 inhibition | NIH3T3-HGL HSE-luciferase, MG132-induced, luminescence 8 h; active compounds read low | activity change, negative = inhibition, % at 7.5 µM (by protocol) | 300,000 compounds, 0.77% hits | AID 2098;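 active = more than half of replicate wells show activity change below -50%, luminescence cut by over half; inconclusive = some wells, but at most half, below -50%; inactive = no replicate well below -50%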;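 also: luciferase reports HSF-1 transcriptional activity via heat shock element; 0% = median of DMSO wells and -100% = zero luminescence signal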
STAT1 inh-1: STAT1 signaling inhibition. AID 920. NIH 3T3 STAT1-luciferase reporter, IFN-gamma, luminescence. inhibition, % at 5.5 µM. 200,000 compounds, 0.35% hits;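 active = inhibition above a set limit, the mean inhibition across all tested compounds plus 3 SD, cut at about 34% in these data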;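 also: 0% = IFN-gamma with DMSO and 100% = IFN-gamma with 300 µM nifuroxazide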
C8 TRAIL sens: sensitizes caspase-8 expressing cells to TRAIL; NB7+C8 cells + TRAIL, ATPlite viability luminescence; inhibition (viability loss, TRAIL sensitization), % at 10 µM; 360,000 compounds, 1% hits; AID 624354;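 active = compounds causing at least 50% loss of cell viability in the single-dose screen, relative to plate controls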
HSP90 refold inh: HSP90 refolding inhibition in rabbit reticulocyte lysate; luciferase refolding luminescence, 3 h; inhibition, % at 5.6 µM; 290,000 compounds, 0.91% hits; AID 1789;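 active = inhibition above the screen-wide mean plus 3 SD, computed separately per campaign, cut at about 16% in these data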;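 also: 0% = DMSO wells and 100% = 60 µM geldanamycin wells; inhibitors lower the luminescence because luciferase stays unfolded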
STAT3 blocker: reduces IL-6 driven STAT3 reporter signal; U3A cells, IL-6 STAT3-luciferase reporter, luminescence; host cell line lacks STAT1; 190,000 compounds, 0.89% hits; inhibition, % at 5.5 µM; AID 862;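 active = inhibition above the mean inhibition across all screened compounds plus 3 SD, cut at about 44% in these data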;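 also: 0% = DMSO only wells and 100% = 100 µM nifuroxazide control wells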
STAT1 inh-2: confirmation of STAT1 signaling inhibitors; shares compounds with STAT1 inh-1; NIH 3T3 STAT1-luciferase reporter, IFN-gamma, luminescence; inhibition, % at 5.5 µM; 200 compounds, 55% hits; AID 1263;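 active = triplicate mean inhibition exceeding the hit cutoff computed for the primary STAT1 screen, cut at about 35% in these data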;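 also: 0% = DMSO with IFN-gamma and 100% = 300 µM nifuroxazide with IFN-gamma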
NFkB inh STAT1ct: inhibits NF-kappaB, counter-screen to STAT1 inhibitors | shares compounds with STAT1 inh-1 | HEK293T NF-kB luciferase reporter, TNF-alpha induced, luminescence | inhibition, % at 5.7 µM | 200 compounds, 30% hits;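 active = inhibition above the mean of solvent-only control wells plus 3 SD of those wells, cut at about 15% in these data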;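 also: 0% = DMSO with TNF-alpha and 100% = MG-132 control with TNF-alpha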
STAT3 inh 2: counter-screen for STAT1 inhibitors: STAT3 inhibition; inhibition, % at 5.7 µM; shares compounds with STAT1 inh-1; 200 compounds, 20% hits; U3A cells, IL-6 STAT3 luciferase reporter, luminescence; cells lacking STAT1; AID 1310;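 active = inhibition above the mean of solvent-only control wells plus 3 SD, set per campaign, cut at about 25% in these data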;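 also: 0% = IL-6 plus DMSO and 100% = IL-6 plus nifuroxazide control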
The depositor's hits bear a star; ? = inconclusive; · = no result shown.

SMILES | PPC-1+TRAIL kill | HSF1 inhib | STAT1 inh-1 | C8 TRAIL sens | HSP90 refold inh | STAT3 blocker | STAT1 inh-2 | NFkB inh STAT1ct | STAT3 inh 2
COC(=O)[C@]12CCCCC=C1N(Cc1ccc3c(c1)OCO3)C(=O)[C@H](CC(=O)NCC1CCCCC1)C2 | · | · | · | 0.8 | · | · | · | · | ·
COc1ccc2[nH]c3c(=O)n4c(nc3c2c1)SCCC4 | -8.1 | 2.5 | 37.3* | -0.7 | 0.0 | 25.0 | 11.5 | -3.7 | 17.0
CCOC(=O)C1=C(CC)Nc2ccccc2N=C1NC(=O)c1ccc(OC)c(S(=O)(=O)N2CCCCC2C)c1 (stereo not given) | 15.8 | -5.6 | 37.2* | -4.1 | 0.3 | -6.3 | 17.2 | -2.1 | -22.0
Cc1nn(-c2ccc3ccccc3c2)c(=O)c2ccccc12 | 18.8 | 26.5 | -54.6 | 7.5 | -4.0 | -22.8 | · | · | ·
CCC/C=C/c1ccc(CN2C(C)C(=O)N(Cc3cn(CCC4OCCCO4)nn3)CCS2(=O)=O)cc1 (stereo not given) | · | · | · | -8.1 | · | · | · | · | ·
O=C(Nc1cc(C(=O)N2CCCC2)ccc1N1CCCC1)c1ccccc1F | 5.9 | 9.2 | 51.0* | -12.8 | 0.6 | 16.6 | 48.0* | 10.7 | 8.5
O=C(O)c1cccc(N/N=C/c2cccnc2)c1 | 4.8 | -20.0 | 39.6* | -2.3 | 15.0 | 37.7 | 5.9 | 30.7* | -8.9
O=C(/C=C/c1cn(-c2ccccc2)nc1-c1cccnc1)N1CCCC1 | 27.5 | 4.5 | 70.9* | -6.5 | -0.9 | 26.3 | 55.2* | 36.6* | 33.2*
COc1ccccc1Cc1c(-c2ccco2)nc2c(C)cc(Br)cn12 | · | · | · | 13.0 | · | · | · | · | ·
O=C(CCl)N(c1ccccc1)c1ccccc1 | -6.3 | -5.9 | 36.3* | 93.7* | 2.4 | 31.4 | 36.1* | 24.2* | 24.2
COC(=O)C1(C(=O)OC)C[C@H](c2cccs2)N(Cc2ccccc2OC)[C@@H]1c1ccc(F)cc1 | · | · | · | 14.3 | · | · | · | · | ·
Cc1ccc(-n2nc(C(=O)O)c3ccccc3c2=O)cc1C | 10.5 | -3.2 | 54.5* | -11.4 | 0.3 | 14.6 | 48.8* | 2.0 | 7.8
CCN(CC(=O)NCc1ccc(Cl)cc1)C(=O)/C=C/c1cccs1 | -16.7 | 11.4 | 68.2* | 2.5 | 0.9 | -10.1 | 7.7 | 1.8 | 3.4
O=C(O)c1ccccc1C(=O)Nc1ccc(Oc2cccc3ccccc23)cc1 | 5.0 | · | 62.6* | -0.4 | 0.0 | 29.1 | 17.7 | 22.8* | -12.8
CCC(=O)N1CCCC1(C)C(=O)Nc1cc(OC)ccc1OC (stereo not given) | · | · | · | 0.3 | · | · | · | · | ·
Cc1ccc([C@H]2C[C@@H](O)[C@H](n3cc(-c4ccc(F)cc4)nn3)CN2C(=O)c2cccs2)cc1 | · | · | · | -2.1 | · | · | · | · | ·
CCOC(=O)N1CCN(C(=O)CCn2c(=S)[nH]c3ccsc3c2=O)CC1 | 8.5 | 0.6 | 47.6* | -3.0 | 0.8 | 13.4 | 19.4 | -4.4 | -0.6
Oc1cccc(/C=N/Nc2cccc3cccnc23)c1 | 33.0 | 25.1 | 49.2* | 54.2* | -1.7 | 15.2 | 31.6 | -11.7 | -61.0
O=C(NCc1ccc(F)cc1)c1cc(C2CCCN(C(=O)c3ccc4ccccc4c3)C2)on1 (stereo not given) | · | · | · | 11.9 | · | · | · | · | ·
Cc1sc(-c2ccccn2)nc1OC(=O)c1ccc(F)cc1F | 14.3 | -2.1 | 74.4* | -1.3 | 3.0 | 14.5 | 50.4* | 24.3* | -10.6
COc1ccc(-c2cc(C(F)(F)F)nc(S(=O)(=O)CCCC(=O)Nc3cccc(O)c3)n2)cc1OC | 6.4 | 186.4 | 38.3* | -13.0 | 3.6 | 8.9 | 38.6* | -7.3 | -44.5
O=S(=O)(c1ccc(Cl)nc1)N1CCC(Cc2ccccc2)CC1 | · | · | · | -2.0 | · | · | · | · | ·
CCOC(=O)N1CCN(C(=O)C[C@@H]2C[C@@]3(C(=O)OCC)CCCC=C3N(Cc3ccc4c(c3)OCO4)C2=O)CC1 | · | · | · | 11.1 | · | · | · | · | ·
CC1(C(=O)Nc2ccc(Cl)c(Cl)c2)CCN1Cc1cc2ccccc2o1 (stereo not given) | · | · | · | -15.3 | · | · | · | · | ·

Source: PubChem (several laboratories)
